Test results: PubChem BioAssay AID1159580 (chemical genetic matrix, 2015)
“And” between values parts separate entries of the source, which are not always exact repeats. Equal values may be shown once. The campaign covered roughly 5,500 compounds. About 2,000 (36%) were called active. Roughly 18% stayed inconclusive and do not appear here. Rule as the data show it: active = normalized growth mostly below about 0.91 (no sharp cut-off); inconclusive = no clear call, values can overlap the other calls; inactive = mostly above about 0.92. The list shows a part of the results.

Assay: chemical genetic growth profiling, strain panel (AID 1159580);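 also: tested at 20 µM; growth read once vehicle control cultures reached saturation at 30 °C; 1 = growth at the plate median or of vehicle wells; lower values mean less growth of the strain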
Settings: growth OD

Measured: normalized growth

CC/C(=C(\c1ccccc1)c1ccc(OCCN(C)C)cc1)c1ccccc1
inactive: S. cerevisiae deletion strains, locus YKL068W, hits give low values 1 | S. cerevisiae deletion strains, locus YKL085W, strain MDH1 (second series), hits give low values 0.952 | S. cerevisiae deletion strains, locus YKL085W, strain MDH1, hits give low values 0.952 | S. cerevisiae deletion strains, locus YNL175C, strain NOP13, hits give low values 0.968 | S. cerevisiae deletion strains, locus YNL183C, strain NPR1, hits give low values 0.901 | S. cerevisiae deletion strains, locus YNL250W, strain rad50, hits give low values 0.999 | S. cerevisiae deletion strains, locus YNL271C, strain bni1, hits give low values 0.953 | S. cerevisiae deletion strains, locus YNL322C, strain KRE1 (second series), hits give low values 1.07 | S. cerevisiae deletion strains, locus YOR231W, strain MKK1, hits give low values 0.894 | S. cerevisiae deletion strains, locus YPR141C, strain kar3, hits give low values 1.04
active: S. cerevisiae deletion strains, locus YKL009W, strain mrt4, hits give low values 0.79 | S. cerevisiae deletion strains, locus YKL160W, strain elf1, hits give low values 0.13 | S. cerevisiae deletion strains, locus YKL190W, strain CNB1, hits give low values 0.045 | S. cerevisiae deletion strains, locus YKR001C, strain vps1, hits give low values 0.064 | S. cerevisiae deletion strains, locus YKR026C, strain gcn3, hits give low values 0.184 | S. cerevisiae deletion strains, locus YKR091W, strain srl3, hits give low values 0.0995 | S. cerevisiae deletion strains, locus YLL001W, strain dnm1, hits give low values 0.0862 | S. cerevisiae deletion strains, locus YLL026W, hits give low values 0.0741 | S. cerevisiae deletion strains, locus YLL041C, strain sdh2, hits give low values 0.115 | S. cerevisiae deletion strains, locus YLR027C, strain aat2, hits give low values 0.0818 | S. cerevisiae deletion strains, locus YLR039C, strain RIC1, hits give low values 0.0749 | S. cerevisiae deletion strains, locus YLR058C, strain SHM2, hits give low values 0.0464 | S. cerevisiae deletion strains, locus YLR102C, strain apc9, hits give low values 0.0601 | S. cerevisiae deletion strains, locus YLR113W, strain HOG1, hits give low values 0.822 | S. cerevisiae deletion strains, locus YLR221C, strain rsa3, hits give low values 0.121 | S. cerevisiae deletion strains, locus YLR258W, strain gsy2, hits give low values 0.0791 | S. cerevisiae deletion strains, locus YLR262C, strain YPT6 (second series), hits give low values 0.182 | S. cerevisiae deletion strains, locus YLR262C, strain YPT6, hits give low values 0.0867 | S. cerevisiae deletion strains, locus YLR268W, strain sec22, hits give low values 0.0695 | S. cerevisiae deletion strains, locus YLR320W, strain mms22, hits give low values 0.171 | S. cerevisiae deletion strains, locus YLR330W, strain CHS5, hits give low values 0.0509 | S. cerevisiae deletion strains, locus YLR342W, strain FKS1 (second series), hits give low values 0.0626 | S. cerevisiae deletion strains, locus YLR342W, strain FKS1, hits give low values 0.0912 | S. cerevisiae deletion strains, locus YLR357W, strain rsc2, hits give low values 0.181 | S. cerevisiae deletion strains, locus YLR370C, strain arc18, hits give low values 0.0663 | S. cerevisiae deletion strains, locus YLR371W, strain rom2, hits give low values 0.0629 | S. cerevisiae deletion strains, locus YLR384C, strain iki3, hits give low values 0.223 | S. cerevisiae deletion strains, locus YLR418C, strain cdc73, hits give low values 0.105 | S. cerevisiae deletion strains, locus YML016C, strain PPZ1, hits give low values 0.0451 | S. cerevisiae deletion strains, locus YML032C, strain rad52, hits give low values 0.0687 | S. cerevisiae deletion strains, locus YML120C, strain ndi1, hits give low values 0.114 | S. cerevisiae deletion strains, locus YML124C, strain tub3, hits give low values 0.0591 | S. cerevisiae deletion strains, locus YMR058W, strain fet3, hits give low values 0.0718 | S. cerevisiae deletion strains, locus YMR078C, strain ctf18, hits give low values 0.0689 | S. cerevisiae deletion strains, locus YMR125W, strain sto1, hits give low values 0.131 | S. cerevisiae deletion strains, locus YMR129W, hits give low values 0.0877 | S. cerevisiae deletion strains, locus YMR205C, strain PFK2, hits give low values 0.172 | S. cerevisiae deletion strains, locus YMR223W, strain ubp8, hits give low values 0.0676 | S. cerevisiae deletion strains, locus YMR231W, strain pep5, hits give low values 0.0689 | S. cerevisiae deletion strains, locus YMR263W, strain SAP30, hits give low values 0.0557 | S. cerevisiae deletion strains, locus YMR307W, strain GAS1, hits give low values 0.103 and 0.123 | S. cerevisiae deletion strains, locus YNL067W, strain RPL9B, hits give low values 0.0484 | S. cerevisiae deletion strains, locus YNL071W, strain lat1, hits give low values 0.165 | S. cerevisiae deletion strains, locus YNL128W, strain TEP1, hits give low values 0.0645 | S. cerevisiae deletion strains, locus YNL153C, strain GIM3, hits give low values 0.0543 | S. cerevisiae deletion strains, locus YNL197C, strain WHI3, hits give low values 0.704 | S. cerevisiae deletion strains, locus YNL209W, strain ssb2, hits give low values 0.1 | S. cerevisiae deletion strains, locus YNL224C, strain SQS1, hits give low values 0.206 | S. cerevisiae deletion strains, locus YNL233W, strain BNI4, hits give low values 0.0506 | S. cerevisiae deletion strains, locus YNL248C, strain rpa49, hits give low values 0.555 | S. cerevisiae deletion strains, locus YNL298W, strain CLA4, hits give low values 0.744 | S. cerevisiae deletion strains, locus YNL307C, strain MCK1, hits give low values 0.0675 | S. cerevisiae deletion strains, locus YNL322C, strain KRE1, hits give low values 0.0467 and 0.567 | S. cerevisiae deletion strains, locus YNR049C, strain mso1, hits give low values 0.0842 | S. cerevisiae deletion strains, locus YNR052C, strain pop2, hits give low values 0.0611 | S. cerevisiae deletion strains, locus YOL006C, strain TOP1, hits give low values 0.0917 | S. cerevisiae deletion strains, locus YOL012C, strain htz1 0.187 | S. cerevisiae deletion strains, locus YOL147C, strain pex11, hits give low values 0.0578 | S. cerevisiae deletion strains, locus YOR001W, strain rrp6, hits give low values 0.431 | S. cerevisiae deletion strains, locus YOR061W, strain CKA2, hits give low values 0.0446 | S. cerevisiae deletion strains, locus YOR069W, strain VPS5, hits give low values 0.0459 | S. cerevisiae deletion strains, locus YOR070C, strain gyp1, hits give low values 0.0646 | S. cerevisiae deletion strains, locus YOR080W, strain dia2, hits give low values 0.408 | S. cerevisiae deletion strains, locus YOR083W, strain WHI5 (second series), hits give low values 0.185 | S. cerevisiae deletion strains, locus YOR083W, strain WHI5, hits give low values 0.0831 | S. cerevisiae deletion strains, locus YOR106W, strain vam3, hits give low values 0.0773 | S. cerevisiae deletion strains, locus YOR136W, strain idh2, hits give low values 0.0725 | S. cerevisiae deletion strains, locus YOR144C, strain elg1, hits give low values 0.0595 | S. cerevisiae deletion strains, locus YOR184W, strain ser1, hits give low values 0.0775 | S. cerevisiae deletion strains, locus YOR265W, strain rbl2, hits give low values 0.0798 | S. cerevisiae deletion strains, locus YOR270C, strain vph1, hits give low values 0.136 | S. cerevisiae deletion strains, locus YOR290C, strain snf2, hits give low values 0.125 | S. cerevisiae deletion strains, locus YOR316C, strain cot1, hits give low values 0.0588 | S. cerevisiae deletion strains, locus YPL051W, strain arl3, hits give low values 0.136 | S. cerevisiae deletion strains, locus YPL055C, strain LGE1, hits give low values 0.0697 | S. cerevisiae deletion strains, locus YPL078C, strain atp4, hits give low values 0.288 | S. cerevisiae deletion strains, locus YPL106C, strain sse1, hits give low values 0.114 | S. cerevisiae deletion strains, locus YPL240C, strain hsp82, hits give low values 0.106 | S. cerevisiae deletion strains, locus YPL241C, strain CIN2, hits give low values 0.0469 | S. cerevisiae deletion strains, locus YPL256C, strain CLN2, hits give low values 0.815 | S. cerevisiae deletion strains, locus YPR119W, strain clb2, hits give low values 0.0696 | S. cerevisiae deletion strains, locus YPR163C, strain tif3, hits give low values 0.0696 | S. cerevisiae deletion strains, locus YPR167C, strain met16, hits give low values 0.0609 | S. cerevisiae deletion strains, strain wtn01, hits give low values 0.0608 | S. cerevisiae strains, strain wild type, hits give low values 0.0464
